Assay results as given in the supplement of paper PMC11732987, “Enantioselective OTUD7B fragment discovery through chemoproteomics screening and high-throughput optimisation” (Communications Chemistry, 2025).

Assays:
Assay in all cases: log2 ratio of Biotin-Ahx-Ub-VS probe labelling (fragment/DMSO); higher = less target engagement (more negative = stronger competition), active = hit call of the paper (q ≤ 0.05, log2 ratio ≤ -1)
Conditions in all cases: compound concentration: 200 uM; treatment time: 3 h
[1] = target: T1, OTUD6B (UniProt Q8N6M0)
T1 sequence (whole entry): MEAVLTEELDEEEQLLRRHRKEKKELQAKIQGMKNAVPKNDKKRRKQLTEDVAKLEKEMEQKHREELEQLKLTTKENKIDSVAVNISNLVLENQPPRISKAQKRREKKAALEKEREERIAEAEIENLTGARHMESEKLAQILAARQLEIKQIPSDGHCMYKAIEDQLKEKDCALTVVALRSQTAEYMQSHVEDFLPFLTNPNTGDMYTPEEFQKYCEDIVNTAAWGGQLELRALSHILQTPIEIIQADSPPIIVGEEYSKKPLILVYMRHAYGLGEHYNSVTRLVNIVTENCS
Procedure, shortened: (§1)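 Fragment (200 µM) or vehicle was incubated for 3 h with triplicate HEK293T lysate samples of 495 µg, which were then treated with Biotin-Ahx-Ub-VS at 0.5 µM final for 1 h. Labelled DUBs were enriched on NeutrAvidin, digested with LysC and trypsin, and analysed by diaPASEF LC-MS/MS. Values are average log2 fragment/vehicle ratios from an unpaired t-test on global-median-normalised Spectronaut label-free quantities, using proteins with ≥2 unique peptides.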

[2] = target: T2, OTUD7B (UniProt Q6GQQ9)
T2 sequence (whole entry): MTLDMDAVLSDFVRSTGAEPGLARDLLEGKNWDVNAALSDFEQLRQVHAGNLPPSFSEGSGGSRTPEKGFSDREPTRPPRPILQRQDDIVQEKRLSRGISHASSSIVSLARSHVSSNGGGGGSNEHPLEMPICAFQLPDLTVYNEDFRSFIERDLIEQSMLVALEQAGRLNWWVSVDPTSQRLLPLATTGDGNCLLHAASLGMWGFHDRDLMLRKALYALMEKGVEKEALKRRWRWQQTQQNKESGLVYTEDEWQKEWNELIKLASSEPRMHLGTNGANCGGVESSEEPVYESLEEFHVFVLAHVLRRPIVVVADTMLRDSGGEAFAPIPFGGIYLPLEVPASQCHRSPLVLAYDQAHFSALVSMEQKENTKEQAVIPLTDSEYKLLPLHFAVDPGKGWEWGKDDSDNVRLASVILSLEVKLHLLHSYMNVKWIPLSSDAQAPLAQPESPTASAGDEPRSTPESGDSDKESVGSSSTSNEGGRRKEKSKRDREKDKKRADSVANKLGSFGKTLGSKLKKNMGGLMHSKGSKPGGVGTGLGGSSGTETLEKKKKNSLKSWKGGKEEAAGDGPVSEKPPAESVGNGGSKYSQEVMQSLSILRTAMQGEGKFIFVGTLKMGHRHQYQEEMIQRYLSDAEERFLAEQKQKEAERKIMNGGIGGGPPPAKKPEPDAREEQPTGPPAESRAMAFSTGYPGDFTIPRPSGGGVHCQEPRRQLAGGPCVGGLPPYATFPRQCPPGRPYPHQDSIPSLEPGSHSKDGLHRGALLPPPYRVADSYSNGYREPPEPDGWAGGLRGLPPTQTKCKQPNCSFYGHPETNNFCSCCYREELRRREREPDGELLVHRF
Procedure, shortened: as §1

[3] = target: PRPF8 (UniProt Q6P2Q9)
Procedure, shortened: as §1

[4] = target: T3, PSMD7 (UniProt P51665)
T3 sequence (whole entry): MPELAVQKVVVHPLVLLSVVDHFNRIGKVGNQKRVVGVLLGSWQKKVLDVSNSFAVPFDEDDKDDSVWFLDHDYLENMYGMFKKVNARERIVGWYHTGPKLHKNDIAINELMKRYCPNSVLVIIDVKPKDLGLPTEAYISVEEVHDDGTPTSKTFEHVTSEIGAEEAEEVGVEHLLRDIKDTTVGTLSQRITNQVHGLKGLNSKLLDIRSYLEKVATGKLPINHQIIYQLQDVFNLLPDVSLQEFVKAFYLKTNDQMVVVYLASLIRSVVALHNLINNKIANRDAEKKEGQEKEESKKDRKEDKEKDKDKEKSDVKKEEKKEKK
Procedure, shortened: as §1

[5] = target: UCHL1 (UniProt P09936)
UCHL1, sequence (P09936 whole entry, looked up): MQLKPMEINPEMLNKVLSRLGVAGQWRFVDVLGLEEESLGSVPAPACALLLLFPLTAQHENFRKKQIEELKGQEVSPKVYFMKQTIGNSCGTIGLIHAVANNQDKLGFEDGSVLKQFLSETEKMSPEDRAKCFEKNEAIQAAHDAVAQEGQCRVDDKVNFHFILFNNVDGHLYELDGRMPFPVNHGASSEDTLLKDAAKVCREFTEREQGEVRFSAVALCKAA
Procedure, shortened: as §1

[6] = target: T4, UCHL3 (UniProt P15374)
T4 sequence (whole entry): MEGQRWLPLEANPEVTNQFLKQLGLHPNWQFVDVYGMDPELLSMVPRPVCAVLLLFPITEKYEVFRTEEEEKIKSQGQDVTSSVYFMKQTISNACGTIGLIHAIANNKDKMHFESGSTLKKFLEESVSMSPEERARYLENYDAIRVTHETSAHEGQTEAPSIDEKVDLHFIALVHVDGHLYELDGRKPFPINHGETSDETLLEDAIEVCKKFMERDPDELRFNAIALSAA
Procedure, shortened: as §1

[7] = target: T5, UCHL5 (UniProt Q9Y5K5)
T5 sequence (whole entry): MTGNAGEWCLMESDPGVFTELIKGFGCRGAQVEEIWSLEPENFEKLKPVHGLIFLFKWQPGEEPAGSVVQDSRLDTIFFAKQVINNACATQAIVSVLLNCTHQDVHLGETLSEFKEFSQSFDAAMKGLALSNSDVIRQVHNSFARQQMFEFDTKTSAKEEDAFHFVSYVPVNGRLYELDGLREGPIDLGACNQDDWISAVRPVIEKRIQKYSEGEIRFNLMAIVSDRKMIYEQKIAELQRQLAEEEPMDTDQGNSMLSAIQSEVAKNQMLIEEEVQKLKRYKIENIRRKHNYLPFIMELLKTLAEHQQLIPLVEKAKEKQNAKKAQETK
Procedure, shortened: as §1

[8] = target: USP10 (UniProt Q14694)
USP10, sequence (Q14694 whole entry): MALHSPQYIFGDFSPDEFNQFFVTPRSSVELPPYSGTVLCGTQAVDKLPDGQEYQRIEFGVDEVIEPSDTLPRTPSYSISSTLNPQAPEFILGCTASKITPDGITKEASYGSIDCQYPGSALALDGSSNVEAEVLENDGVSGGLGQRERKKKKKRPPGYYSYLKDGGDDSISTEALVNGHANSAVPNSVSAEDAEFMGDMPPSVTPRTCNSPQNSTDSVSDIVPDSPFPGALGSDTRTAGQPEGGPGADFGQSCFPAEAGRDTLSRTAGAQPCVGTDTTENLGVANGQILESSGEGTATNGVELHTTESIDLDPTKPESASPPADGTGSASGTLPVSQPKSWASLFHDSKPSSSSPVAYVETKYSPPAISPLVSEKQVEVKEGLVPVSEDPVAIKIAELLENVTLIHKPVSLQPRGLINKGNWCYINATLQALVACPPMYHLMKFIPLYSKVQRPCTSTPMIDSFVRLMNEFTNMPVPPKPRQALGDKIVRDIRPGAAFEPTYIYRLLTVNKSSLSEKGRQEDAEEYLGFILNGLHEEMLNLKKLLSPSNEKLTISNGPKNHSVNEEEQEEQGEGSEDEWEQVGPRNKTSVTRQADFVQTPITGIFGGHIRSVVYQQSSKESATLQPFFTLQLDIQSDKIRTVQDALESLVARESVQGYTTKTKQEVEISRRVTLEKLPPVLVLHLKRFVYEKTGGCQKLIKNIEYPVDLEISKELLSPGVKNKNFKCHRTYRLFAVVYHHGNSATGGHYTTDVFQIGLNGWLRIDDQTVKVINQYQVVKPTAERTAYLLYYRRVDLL
Procedure, shortened: as §1

[9] = target: T6, USP15 (UniProt Q9Y4E8)
T6 sequence (whole entry): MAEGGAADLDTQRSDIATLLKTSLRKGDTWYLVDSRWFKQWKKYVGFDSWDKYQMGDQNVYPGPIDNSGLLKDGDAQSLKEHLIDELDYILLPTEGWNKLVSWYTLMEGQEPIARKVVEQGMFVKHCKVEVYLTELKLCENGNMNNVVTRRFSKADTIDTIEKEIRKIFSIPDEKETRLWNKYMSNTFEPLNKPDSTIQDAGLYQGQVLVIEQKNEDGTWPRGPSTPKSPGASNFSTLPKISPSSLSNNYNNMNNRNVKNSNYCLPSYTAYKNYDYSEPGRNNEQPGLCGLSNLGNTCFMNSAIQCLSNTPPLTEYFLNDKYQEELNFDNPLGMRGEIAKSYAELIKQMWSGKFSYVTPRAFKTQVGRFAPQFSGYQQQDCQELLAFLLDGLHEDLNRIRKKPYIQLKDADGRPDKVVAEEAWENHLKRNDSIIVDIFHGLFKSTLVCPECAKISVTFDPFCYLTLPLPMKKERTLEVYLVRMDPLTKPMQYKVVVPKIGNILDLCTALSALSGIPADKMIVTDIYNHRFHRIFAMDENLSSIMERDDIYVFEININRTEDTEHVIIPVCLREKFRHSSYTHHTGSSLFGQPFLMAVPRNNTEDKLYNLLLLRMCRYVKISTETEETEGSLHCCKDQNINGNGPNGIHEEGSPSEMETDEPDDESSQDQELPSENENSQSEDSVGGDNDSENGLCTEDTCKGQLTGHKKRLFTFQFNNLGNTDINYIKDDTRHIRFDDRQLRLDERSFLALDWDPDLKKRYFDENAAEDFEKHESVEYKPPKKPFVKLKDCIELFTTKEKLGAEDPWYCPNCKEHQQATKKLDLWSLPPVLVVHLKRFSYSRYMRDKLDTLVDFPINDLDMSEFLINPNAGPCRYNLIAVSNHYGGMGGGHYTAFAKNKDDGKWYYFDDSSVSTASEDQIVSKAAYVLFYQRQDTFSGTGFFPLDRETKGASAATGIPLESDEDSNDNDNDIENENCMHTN
Procedure, shortened: as §1

[10] = target: USP16 (UniProt Q9Y5T5)
USP16, sequence (Q9Y5T5 whole entry, looked up): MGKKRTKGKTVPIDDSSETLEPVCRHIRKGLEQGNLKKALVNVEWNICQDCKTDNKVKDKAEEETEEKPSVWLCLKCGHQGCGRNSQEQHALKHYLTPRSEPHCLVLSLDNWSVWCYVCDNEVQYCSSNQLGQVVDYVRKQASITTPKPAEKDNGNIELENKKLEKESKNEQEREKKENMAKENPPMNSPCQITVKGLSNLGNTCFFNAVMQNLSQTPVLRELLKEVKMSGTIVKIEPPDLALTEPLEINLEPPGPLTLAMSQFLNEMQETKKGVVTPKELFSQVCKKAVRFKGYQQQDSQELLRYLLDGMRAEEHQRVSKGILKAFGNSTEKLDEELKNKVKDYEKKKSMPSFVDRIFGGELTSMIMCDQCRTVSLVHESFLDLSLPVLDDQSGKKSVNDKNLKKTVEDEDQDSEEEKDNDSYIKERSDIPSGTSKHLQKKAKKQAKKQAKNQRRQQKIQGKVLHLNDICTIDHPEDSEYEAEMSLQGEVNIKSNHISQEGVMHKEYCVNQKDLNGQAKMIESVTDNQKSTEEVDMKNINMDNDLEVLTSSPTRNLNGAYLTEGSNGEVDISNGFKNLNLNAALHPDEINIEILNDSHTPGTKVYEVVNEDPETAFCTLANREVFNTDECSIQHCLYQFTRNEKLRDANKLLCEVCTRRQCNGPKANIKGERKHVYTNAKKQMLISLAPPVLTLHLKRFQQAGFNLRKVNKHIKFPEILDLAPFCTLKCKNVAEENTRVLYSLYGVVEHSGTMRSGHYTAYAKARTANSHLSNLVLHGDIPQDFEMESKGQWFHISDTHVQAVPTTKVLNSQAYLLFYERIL
Procedure, shortened: as §1

Measured: log2 ratio of Biotin-Ahx-Ub-VS probe labelling

Cl.O=C(CCl)N1CC(c2ccc(Br)cn2)C1
active: [2] -1.18 | [5] -1.41
inactive: [1] -0.116 | [3] 0.0941 | [4] -0.394 | [6] -0.211 | [7] -0.254 | [8] -0.0353 | [9] -0.409 | [10] -0.253
